Hits are enriched below; roughly 1.2% of the tested compounds scored in any of these assays.
SRC1 inh: SRC1 coactivator transcriptional activity inhibitors, primary screen, cell-based, luminescence. inhibition, % at 3.6 µM. 360,000 tested, 0.12% active. HEK293 GAL4-SRC1 luciferase reporter. Nuclear receptor coactivator 1 (Homo sapiens), Q15788;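 active means inhibition above the campaign mean plus 3 SD, with each screening campaign given its own cutoff, cut at about 60% in these data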;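 further: 0% = DMSO treated cells and 100% = gossypol at 36 µM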
NCOA3 inh: SRC3 coactivator transcriptional activity inhibitors, primary screen, cell-based, luminescence; HEK293 GAL4-SRC3 luciferase reporter; inhibition, % at 3.6 µM; 360,000 tested, 0.17% active; AID 588352, 2011; Nuclear receptor coactivator 3 (Homo sapiens), Q9Y6Q9;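 active means inhibition above a per-campaign cutoff, the mean of all compounds plus 3 SD, cut at about 60% in these data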;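 further: 0% = DMSO-treated cells and 100% = gossypol-treated cells at 36 µM; higher means less SRC3-driven luciferase light from the GAL4 reporter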
Target sequence (Q9Y6Q9 whole entry, looked up, the tested form may be a part): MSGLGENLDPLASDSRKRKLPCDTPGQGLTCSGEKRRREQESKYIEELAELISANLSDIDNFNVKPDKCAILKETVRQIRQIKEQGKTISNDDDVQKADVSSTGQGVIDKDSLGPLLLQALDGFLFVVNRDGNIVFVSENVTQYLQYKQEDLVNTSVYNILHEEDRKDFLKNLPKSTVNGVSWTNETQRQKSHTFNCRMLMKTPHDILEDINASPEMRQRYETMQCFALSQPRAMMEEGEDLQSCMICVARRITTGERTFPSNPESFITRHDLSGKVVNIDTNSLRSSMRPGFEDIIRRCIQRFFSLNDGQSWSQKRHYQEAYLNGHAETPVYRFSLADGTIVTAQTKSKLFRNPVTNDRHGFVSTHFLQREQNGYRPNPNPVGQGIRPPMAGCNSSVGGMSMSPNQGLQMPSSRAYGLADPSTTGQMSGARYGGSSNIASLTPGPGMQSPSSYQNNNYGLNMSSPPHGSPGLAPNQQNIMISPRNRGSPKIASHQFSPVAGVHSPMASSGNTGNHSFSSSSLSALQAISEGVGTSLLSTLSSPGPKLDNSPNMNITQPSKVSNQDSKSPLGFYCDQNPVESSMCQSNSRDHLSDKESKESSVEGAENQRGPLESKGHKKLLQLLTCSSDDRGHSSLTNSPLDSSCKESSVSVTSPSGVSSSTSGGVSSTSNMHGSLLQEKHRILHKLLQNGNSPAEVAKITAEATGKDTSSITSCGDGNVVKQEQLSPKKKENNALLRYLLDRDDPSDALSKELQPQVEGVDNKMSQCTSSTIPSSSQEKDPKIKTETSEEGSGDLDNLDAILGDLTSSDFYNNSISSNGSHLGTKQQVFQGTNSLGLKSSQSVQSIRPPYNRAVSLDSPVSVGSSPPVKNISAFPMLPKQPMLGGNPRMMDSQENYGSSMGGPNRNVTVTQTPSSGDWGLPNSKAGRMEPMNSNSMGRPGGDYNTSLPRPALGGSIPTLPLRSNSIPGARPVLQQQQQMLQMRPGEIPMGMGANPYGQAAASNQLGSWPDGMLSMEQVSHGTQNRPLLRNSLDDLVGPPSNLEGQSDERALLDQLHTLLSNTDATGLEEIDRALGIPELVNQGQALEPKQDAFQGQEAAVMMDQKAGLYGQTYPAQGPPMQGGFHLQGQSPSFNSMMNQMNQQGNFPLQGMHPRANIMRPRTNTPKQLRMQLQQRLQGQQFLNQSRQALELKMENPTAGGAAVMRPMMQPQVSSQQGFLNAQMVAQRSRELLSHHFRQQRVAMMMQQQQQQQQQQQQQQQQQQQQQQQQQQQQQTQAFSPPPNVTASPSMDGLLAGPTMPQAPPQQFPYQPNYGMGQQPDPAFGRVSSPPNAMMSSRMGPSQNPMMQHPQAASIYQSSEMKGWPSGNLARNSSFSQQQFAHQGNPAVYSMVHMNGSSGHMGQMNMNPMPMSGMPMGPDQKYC
NR5A2 inv ag: LRH-1 (NR5A2) inverse agonists, primary screen, cell-based, luminescence, HEK293T, StAR-luciferase reporter; LRH-1 transfected, 24 h; inhibition, % at 3.6 µM; 360,000 tested, 0.13% active; AID 602396, 2012;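 active means inhibition above the mean inhibition of all tested compounds plus 3 SD, cut at about 73% in these data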;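 further: 0% = DMSO wells and 100% = reporter-only cells lacking LRH-1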
NR2F2 inh: NR2F2 transcriptional activity inhibitors, primary screen, cell-based, luciferase reporter, HEK293T, luminescence; HEK293T NGFI-A luciferase reporter; 370,000 tested, 0.7% active; inhibition, % at 8.6 µM; AID 686940, 2013;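 active means inhibition above a per-plate cutoff, mean inhibition of test wells between control levels plus 3 SD, cut at about 38% in these data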;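 further: cells cotransfected with COUP-TFII expression vector driving the NGFI-A reporter; 0% = median of COUP-TF2 test wells and 100% = reporter-only cells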
SRC2 inh: inhibition of GAL4-SRC2 driven luciferase reporter, primary screen, SRC2 inhibitor project, cell-based, luminescence. 370,000 tested, 0.17% active. AID 651957, 2012. HEK293 GAL4-SRC2 luciferase reporter. inhibition, % at 9 µM. Nuclear receptor coactivator 2 (Homo sapiens), Q15596;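 active means inhibition above the mean inhibition of all tested compounds plus 3 SD, set per campaign, cut at about 52% in these data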;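 further: 0% = DMSO treated cells and 100% = cells given Gossypol at 36 µM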
Efflux pump mplx: inhibitors of Candida efflux pumps in yeast, primary screen, S. cerevisiae, Nile Red, multiplex | S. cerevisiae Candida pump triplex | inhibition, % at 10 µM | 330,000 tested, 0.44% active;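 active means plate passing quality check with inhibition over a set limit, or well fluorescence over plate mean plus 4 SD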;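 further: Nile Red retained in pooled yeast measured as flow cytometry median fluorescence; 0% = buffer negative control and 100% = Enniatin B positive control; higher means more Nile Red kept so more efflux inhibition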
Cmpd fluor yeast: counter-screen for efflux pump inhibitors: compound fluorescence; shares compounds with Efflux pump mplx; S. cerevisiae AD/pABC3, flow cytometry; fluorescence ratio to DMSO, % at 10 µM; 1,700 tested, 4% active; AID 588517;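 active means fluorescence ratio to DMSO above its plate's cutoff, the plate mean ratio plus 5 SD, cut at about 210% in these data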;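 further: unstained yeast with no Nile Red so the signal is compound autofluorescence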
CaMdr1 efflux inh: inhibitors of Candida albicans Mdr1 efflux, confirmation, flow cytometry, singleplex, Cherry Pick1 set; 1,700 tested, 1% active; inhibition, % at 10 µM; S. cerevisiae AD/CaMDR1, Nile Red efflux; shares compounds with Efflux pump mplx; in the data active means inhibition above about 26%;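 further: 0% = DMSO vehicle and 100% = reference inhibitor; higher means more Nile Red retained so more efflux inhibition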
CaCdr2 efflux inh: inhibitors of Candida albicans Cdr2 efflux pump, confirmation, S. cerevisiae AD/CaCDR2, flow cytometry, cherry pick 1, singleplex; shares compounds with Efflux pump mplx; Nile Red retention; Nile Red retention ratio vs DMSO, % at 10 µM; 1,700 tested, 4% active; AID 588520, 2011; in the data active means Nile Red retention ratio vs DMSO above about 190%;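 further: higher ratio means more blocking of Cdr2 efflux of the dye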
Cdr1 pump inh: inhibitors of Candida albicans Cdr1 efflux pump, confirmation, S. cerevisiae AD/CaCDR1, flow cytometry, cherry pick 1, singleplex; shares compounds with Efflux pump mplx; Nile Red efflux; inhibition, % at 10 µM; 1,700 tested, 1% active; AID 588522, 2011;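 active means inhibition above the screen-wide mean plus twice its standard deviation, cut at about 32% in these data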
Gal4-VP16 ctr: Gal4-VP16 luciferase reporter inhibitors, counter-screen for COUP-TFII antagonist project, cell-based, luminescence, HEK293 | shares compounds with NR2F2 inh | inhibition, % at 8.5 µM | 2,500 tested, 25% active | AID 687007, 2013; in the data active means inhibition above about 13%
COUP-TFII conf: NR2F2 transcriptional activity inhibitors, confirmation, cell-based, luciferase reporter, HEK293, triplicate; inhibition, % at 8.5 µM; shares compounds with NR2F2 inh; AID 687008, 2013; 2,500 tested, 45% active; HEK293 NGFI-A luciferase reporter, luminescence;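 active means mean inhibition over three repeats above a set limit taken from the earlier primary screen, cut at about 38% in these data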;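 further: 100% = cells given the luciferase reporter alone without the COUP-TF2 vector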
Active calls of the source: *; x = not tested or not shown; + = active, no number; ! = not active in a repeat.

SMILES	SRC1 inh	NCOA3 inh	NR5A2 inv ag	NR2F2 inh	SRC2 inh	Efflux pump mplx	Cmpd fluor yeast	CaMdr1 efflux inh	CaCdr2 efflux inh	Cdr1 pump inh	Gal4-VP16 ctr	COUP-TFII conf
CC(C)CC[n+]1ccccc1/C=C/c1ccc(N(C)C)cc1	56.8	76.0*	90.9*	85.8*	16.3	4.0*	955.1*	3.8	102.2	2.4	25.9*	85.5*
CCN1/C(=C/c2ccc3cc(C)ccc3[n+]2CC)Sc2ccccc21	65.1*	55.1	95.7*	85.5*	-29.8	3.0*	x	4.9	143.4	1.7	1.4	78.8*
Cn1cc(/C=C/c2cc[n+](C)cc2)c2cc(Cl)ccc21	28.1	58.9	55.6	59.1*	3.9	5.9*	735.4*	2.9	99.3	2.0	3.5	25.6
O=S(=O)(Nc1cc(Sc2ncn[nH]2)c(O)c2ccccc12)c1ccccc1	89.5*	83.6*	88.8*	71.6*	69.5*	x	100.3	-0.1	96.3	0.0	1.7	11.8
CCOC(=O)c1c(NC(=O)Nc2ccc(C)cc2)sc2c1CCN(C)C2	15.5	-1.8	6.1	-20.4	-8.6	0.0	x	x	x	x	x	x
O=C(c1cn(-c2ccccc2)nc1-c1ccc(F)cc1)N1CCCCC1	9.6	8.9	8.4	4.1	-36.9	11.1*	110.1	0.1	118.5	0.4	x	x
CN(C)c1ccc(C=c2c3cc(O)ccc3n3c2cc(-c2ccccc2)[n+]3C)cc1	-0.5	25.9	31.2	17.6	-14.4	x	x	x	x	x	x	x
COC(=O)c1ccc2nc(C3CCCCC3)c(Cc3ccccc3OC)n2c1	x	x	x	-2.4	12.3	x	x	x	x	x	x	x
c1ccc(-c2csc3ncnc(NCCCN4CCOCC4)c23)cc1	6.9	19.2	14.7	7.5	25.0	0.1	x	x	x	x	x	x
CCCCCCCCCCCCCCCCn1cc[n+](C)c1	5.0	37.0	54.3	47.1*	15.9	2.7*!	100.4	-0.1	110.2	-0.1	12.6	49.0*
Cc1ccc2c(c1)c(/C=C/c1cc[n+](C)cc1)c(C)n2C	41.8	32.5	59.6	54.0*	-41.8	24.6*	+	31.8*	290.3*	16.5	9.5	30.7
O=S(=O)(Nc1ccc(-n2cccc2)cc1)c1ccc(Cl)cc1Cl	-10.1	5.9	-0.6	9.6	-5.6	0.1	x	x	x	x	x	x
Cc1ccc2[nH]c(C)c(/C=C/c3cc[n+](C)cc3)c2c1	13.3	16.1	54.3	41.0*	-10.0	20.0*	+	16.3	317.0*	15.5	4.7	19.6
FCCCOc1ccc(-c2nccc(-c3ccccn3)n2)cc1	-22.9	-5.6	-35.0	7.9	4.4	-0.1	x	x	x	x	x	x
NC1=NC[C@H](Cc2ccc(O)cc2)N1CCCCC1CCCCC1	9.0	18.1	32.7	38.4*	8.1	1.3	97.8	-0.1	+	0.0	14.7*	25.6
CCN(CC)C(=O)[C@H]1C[C@H](CC(=O)NCCCn2ccnc2)C(=O)N2CCc3c([nH]c4cc(CCC(=O)N(C)C)ccc34)[C@]12C	-4.2	18.7	12.4	7.1	15.4	-0.5	x	x	x	x	x	x
CC(C)(C)c1nnc(NC(=O)COc2ccc3c(c2)OCO3)s1	-76.8	-57.6	-72.1	-30.4	-66.6	0.0	112.2	0.1	97.5	-0.2	x	x
CCc1cc(-c2cnnn2Cc2ccc3ccccc3c2)ccc1-c1cn(CC(C)C)nn1	-6.7	-32.0	-6.0	-18.3	19.7	x	x	x	x	x	x	x
CN1/C(=C/c2cccc[n+]2CCO)Sc2ccccc21	7.2	-5.0	-5.3	10.6	-38.8	0.2	x	x	x	x	x	x
Cc1ccc(-n2c(SCC(=O)N3CC(=O)Nc4ccccc43)nc3ccccc3c2=O)cc1	3.4	9.5	-7.3	-2.5	-19.3	-0.4	x	x	x	x	x	x
COc1ccc(-n2nc3c(N4CCC(C(=O)NCC(C)c5ccccc5)CC4)nnc(C)c3c2C)cc1 (centres undefined)	7.0	-2.9	11.7	8.1	15.1	-0.1	x	x	x	x	x	x
COc1cc(C(=O)NC(C)c2ccc(-n3ccnc3)cc2)cc(OC)c1C (centres undefined)	-2.4	0.1	-1.4	-11.9	-3.5	0.1	x	x	x	x	x	x
CC(C)(C)NC(=O)C(c1ccc(F)cc1)N(C(=O)CCC(=O)Nc1ccccn1)C1CCCC1 (centres undefined)	5.9	9.1	-15.9	0.9	-19.6	2.4*	103.4	-0.1	131.0	-0.1	x	x
O=C1OCC/C1=C\c1ccccc1	-4.1	17.9	6.2	-13.1	-7.9	6.8*	101.4	-0.2	85.2	-0.1	x	x
Cn1c(NC(=O)/C=C/c2ccccc2)cc(=O)n(C)c1=O	-75.7	-56.6	-57.7	-10.1	-40.3	0.2	x	x	x	x	x	x
COc1cccc(CCc2nnc(CCC(=O)NCCC3CCCCO3)o2)c1 (centres undefined)	-5.7	6.8	18.5	12.0	-7.8	0.0	x	x	x	x	x	x
COc1ccc(CCC(=O)Nc2cc(S(=O)(=O)N3CCCCC3)ccc2N(C)C)cc1	6.6	15.3	-16.8	-10.2	10.3	1.1*	102.5	-0.1	93.2	-0.1	x	x
CCCCCCCCn1ccc(=N)cc1	9.3	25.1	11.4	41.6*	19.0	0.8*	97.0	-0.3	107.8	0.2	-5.3	30.0
CCN(CC)c1ncnc2c1[nH]c1ccccc12	8.5	-6.0	11.2	1.9	-5.1	0.0	x	x	x	x	x	x
